CHT PAM: allosteric activators of human choline transporter CHT; Q9GZV3; AID 488977; actives 0.49% (n = 310,000); B-score at 10 µM; CHT-expressing cells, membrane potential dye, choline EC20; active compounds read high; LV-AA mutant CHT in HEK293 cells;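 active = initial fluorescence not abnormally high and integrated response B-score, plate-corrected, over 3 SD above library mean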
Target sequence (Q9GZV3 whole entry, looked up): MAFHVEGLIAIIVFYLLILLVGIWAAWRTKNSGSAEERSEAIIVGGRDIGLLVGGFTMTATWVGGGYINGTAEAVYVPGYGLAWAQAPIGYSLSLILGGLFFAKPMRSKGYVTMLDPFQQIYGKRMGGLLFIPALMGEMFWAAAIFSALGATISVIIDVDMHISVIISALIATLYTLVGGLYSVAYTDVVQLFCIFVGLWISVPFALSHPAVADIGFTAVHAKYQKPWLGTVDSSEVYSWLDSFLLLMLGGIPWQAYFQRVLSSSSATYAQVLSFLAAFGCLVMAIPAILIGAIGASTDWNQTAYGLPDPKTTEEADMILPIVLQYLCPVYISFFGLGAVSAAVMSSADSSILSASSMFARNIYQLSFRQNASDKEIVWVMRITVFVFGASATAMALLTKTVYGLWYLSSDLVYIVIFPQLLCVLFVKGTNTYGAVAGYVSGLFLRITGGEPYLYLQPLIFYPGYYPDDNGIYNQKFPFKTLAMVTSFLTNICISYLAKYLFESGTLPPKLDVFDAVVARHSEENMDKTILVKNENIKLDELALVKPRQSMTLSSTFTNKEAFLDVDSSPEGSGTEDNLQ
MEKK3 PB1 HTS: modulators (inhibitors or enhancers) of MEK5 binding to human MEKK3 PB1 domain | binding response (% of control), % at 10 µM | AID 1529 | Q99759 | bead-based flow cytometry, Alexa488-MEK5 binding to MEKK3; actives lie on both sides; 0 = blocked by unlabeled MEK5, 100 = vehicle | actives 1.4% (n = 290,000);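 active = binding response more than 3 SD above or below the average of its plate-row segment, actives on both sides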;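 also: Alexa488 bead fluorescence after subtracting the streptavidin-only scavenger bead signal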
CHT block: inhibitors of human choline transporter CHT; Q9GZV3; CHT-expressing cells, membrane potential dye, choline response; active compounds read low; B-score at 10 µM; actives 0.86% (n = 310,000); AID 488975;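 active = B-score over 3 SD under the library average, and starting fluorescence ratio not unusually high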;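 also: choline stimulus applied at its EC90 after an EC20 pre-addition; B-score computed on integrated fluorescence ratio after choline addition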
MEKK2mut PB1 HTS: signal of MEK5 binding to mutant human MEKK2 PB1 domain | bead flow cytometry, Alexa488-MEK5 binding to MEKK2 mutant | percent response, % at 10 µM | actives 0.35% (n = 290,000) | AID 1530; in the data active = percent response above about 24%, passing the limit was not always enough
SUMO Mot1 rescue: SUMOylation pathway inhibition by Mot1-301 growth rescue; actives 1% (n = 320,000); AID 2716; S. cerevisiae Mot1-301 growth rescue, ATP luminescence, 38.5C; percent above DMSO median, 100 means doubled; growth rescue, % at 18.8 µM;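 active = every valid replicate shows activation above 250% relative to neutral control wells; inactive = the rest, any valid replicate at or below 250%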
MEKK2wt PB1 HTS: raises or lowers MEK5 binding to wildtype human MEKK2 PB1 domain. actives 1.1% (n = 290,000). bead flow cytometry, Alexa488-MEK5 binding to MEKK2 WT; actives lie on both sides. binding response (% of control), % at 10 µM; in the data active = binding response below about 67% or above about 130%
MEKK2wt confirm: raises or lowers MEK5 binding to wildtype human MEKK2, retest | actives 2.4% (n = 5,900) | shares compounds with MEKK3 PB1 HTS | binding response (% of control), % at 10 µM | bead flow cytometry, Alexa488-MEK5 binding to MEKK2 WT; actives lie on both sides; in the data active = binding response below about 16% or above about 210%; inactive = in between
MEKK2mut-MEK5: signal of MEK5 binding to mutant human MEKK2, retest | shares compounds with MEKK3 PB1 HTS | bead flow cytometry, Alexa488-MEK5 binding to MEKK2 mutant | percent response, % at 10 µM | actives 2% (n = 5,900); in the data active = percent response mostly above about 71%, no sharp cut-off; inactive = mostly below about 38%;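 also: higher means compound restores mutant binding toward wildtype level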
MEKK3-MEK5 inh: confirmation of inhibitors of MEK5 binding to human MEKK3; AID 1894; binding response (% of control), % at 10 µM; shares compounds with MEKK3 PB1 HTS; actives 1.8% (n = 5,900); bead flow cytometry, Alexa488-MEK5 binding to MEKK3; active compounds read low;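 active = binding response below 72% of control, or above a set upper limit, though filed actives all read lower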;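 also: lower values mean stronger disruption of MEK5 binding to MEKK3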
A number is an active result; - = inactive; . = no result given; [ ] = another dose, or the depositor's remark. Shown are actives, neighbours in structure and some others; about 4.1% of the full set was active somewhere.

SMILES | CHT PAM | MEKK3 PB1 HTS | CHT block | MEKK2mut PB1 HTS | SUMO Mot1 rescue | MEKK2wt PB1 HTS | MEKK2wt confirm | MEKK2mut-MEK5 | MEKK3-MEK5 inh
CCCc1ccc(C#N)c(SC2CC(=O)N(c3ccc(OC)cc3)C2=O)n1 (stereo not drawn) | - | - | - | - | - | - | . | . | .
O=C(Nc1ccc(Cl)c(Cl)c1)Nc1ccc(N2CCCC2)c(S(=O)(=O)Nc2ccccc2Cl)c1 | - | - | - | - | - | 44[inhibitor] | - | - | -
CN(C)S(=O)(=O)N(CCN1CCOCC1)Cc1ccccc1F | - | - | - | 24 | - | - | - | - | -
COc1ccc(-c2cc(=O)oc3c(C)c(O)ccc23)cc1 | - | - | - | - | - | - | . | . | .
COc1cc(CNCCSc2nnnn2C)cc(Br)c1OCc1ccccc1F | - | - | - | - | - | - | . | . | .
Cc1cc(C(C)(C)C)nc2[nH]n(-c3ccccc3)c(=O)c12 | - | - | - | - | - | - | . | . | .
Cc1cc(C)c(S(=O)(=O)c2ccccc2)c(=O)[nH]1 | - | - | - | - | - | - | . | . | .
Cc1ccc(C(=O)NC(=S)Nc2nc(-c3cccc([N+](=O)[O-])c3)cs2)c(Cl)c1 | - | 45[inhibitor] | - | - | - | - | - | - | -
S=c1sc(SCCOc2ccccc2)nn1-c1ccccc1 | - | 132 | - | - | - | - | - | - | -
Cc1cccc(NC(=O)c2ccc(S(=O)(=O)C(F)F)cc2)c1C | - | 137 | - | - | - | - | - | - | -
CCOC(=O)c1c(NC(=O)c2ccccc2N(C)S(=O)(=O)c2ccccc2)sc2c1CCCC2 | - | - | - | - | - | - | . | . | .
CCN(CC(=O)NC)S(=O)(=O)c1ccc(Br)cc1 | - | - | - | 24.0 | - | - | - | - | -
COc1ccc(S(=O)(=O)N2CCC(n3cnc4cc(C(F)(F)F)ccc43)CC2)cc1 | - | 126.0 | - | - | - | - | - | - | -
COC(=O)C1CN(C(=O)C(C)Oc2cc(C)ccc2C(C)C)c2ccccc2O1 (stereo not drawn) | - | - | - | - | - | - | . | . | .
COc1cc(/C=C/c2noc(-c3ccccc3O)n2)ccc1OC(C)=O | - | 129 | - | - | - | - | - | - | -
O=C(O)C(c1ccccc1)N1C(=O)/C(=C\c2ccc(-c3ccc(Br)cc3)o2)SC1=S (stereo not drawn) | . | - | . | - | . | 65[inhibitor] | - | - | -
CC(Oc1ccc2c(c1)oc(=O)c1ccccc12)C(=O)NCCCN1CCOCC1 (stereo not drawn) | - | - | - | - | - | - | . | . | .
CCCn1c(SCC(=O)NC(=O)Nc2ccc(C)cc2C)n[nH]c1=O | - | 0.0[inhibitor] | - | - | - | -5.0[inhibitor] | - | - | -
Cc1ccc(C(C[N+](=O)[O-])Sc2ccc(N)cc2)cc1 (stereo not drawn) | - | - | - | - | - | - | . | . | .
Fc1cc(F)nc(NCc2ccccc2)n1 | - | - | - | - | - | - | . | . | .
c1ccc(-c2nnc(CN3CCCc4ccccc43)o2)cc1 | - | - | - | 26 | - | 9.0 | - | - | -
NCCNC(=O)c1c(NC(=O)c2ccccc2)sc2c1CCCC2 | - | - | - | 30.0 | - | 149.0 | - | - | -
CC(C)NC(=O)C1CC=CCC1C(=O)O (stereo not drawn) | - | 134 | - | - | - | - | - | - | -
O=C(NCc1ccco1)C1CC(c2ccc(F)cc2)=NO1 (stereo not drawn) | - | 73[inhibitor] | - | - | - | - | - | - | -
CN(C)CCCN(CCCNC(=O)/C=N/O)Cc1ccccc1 | - | - | - | 80 | - | 179 | - | - | -
SMILES | CHT PAM | MEKK3 PB1 HTS | CHT block | MEKK2mut PB1 HTS | SUMO Mot1 rescue | MEKK2wt PB1 HTS | MEKK2wt confirm | MEKK2mut-MEK5 | MEKK3-MEK5 inh
CCOC(=O)c1cc(CC)sc1NC(=O)c1cc(OC)c(OC)c(OC)c1 | - | - | - | - | - | 141.0 | - | - | -
O=S(=O)(N/N=C\c1cn(-c2ccccc2)nc1-c1ccccc1)c1ccccc1 | - | 126.0 | - | - | - | - | - | - | -
C=C(C)c1cccc(C(C)(C)NC(=O)NCc2ccc(OC)cc2)c1 | - | 133 | - | - | - | - | - | - | -
O=C(C1CCCCN1S(=O)(=O)c1ccccc1[N+](=O)[O-])N1CCCCC1 (stereo not drawn) | - | 74[inhibitor] | - | - | - | - | - | - | -
COc1ccc(-n2c(=S)[nH]c3cc(C(=O)Nc4cccc(C)c4)ccc3c2=O)cc1 | - | 155.0 | - | - | - | - | - | - | -
O=C(CN(c1ccc(Cl)c(C(F)(F)F)c1)S(=O)(=O)c1ccccc1)N/N=C/c1cccc2c1OCCO2 | - | . | - | . | - | . | . | . | .
Cc1ccc(C2C(C#N)=C(N)Oc3cc(C)oc(=O)c32)o1 (stereo not drawn) | - | - | - | - | - | - | . | . | .
COC/C=C/C1=CC2=CC(=O)C(C)(OC(=O)c3ccco3)C(=O)C2=CO1 (stereo not drawn) | - | - | - | - | - | 72[inhibitor] | - | - | -
COCCCNC(=S)NNC(=O)c1ccoc1C | - | 74.0[inhibitor] | - | - | - | - | - | - | -
COc1ccc(C(CCN2CCN(c3ccccc3)CC2)c2c(OC)cc(OC)c3c(-c4ccccc4)cc(=O)oc23)cc1 (stereo not drawn) | - | - | - | - | - | - | . | . | .
CCOc1ccc(N=C(/C(C(=O)C(=O)N2CCOCC2)=C(/O)c2ccccc2)c2ccccc2)cc1 | - | 49[inhibitor] | - | - | - | - | - | - | -
CCOCCCNC(=O)C(c1ccccc1)N(Cc1ccc2c(c1)OCO2)C(=O)c1ccccc1O (stereo not drawn) | - | - | - | - | - | - | . | . | .
CN(CC(=O)Nc1cccc(F)c1)C(=O)CN1C(=O)NC2(CCCC2)C1=O | . | . | . | . | - | . | . | . | .
Cc1ccc(NC(=O)CCC(=O)OCC(=O)c2ccc(Oc3ccc([N+](=O)[O-])cc3)cc2)cc1 | - | 144.0 | - | - | - | - | - | - | -
C/C(N)=C(/C#N)C(=O)COC(=O)c1cc(-c2ccc(Br)cc2)nc2ccccc12 | - | - | - | - | - | - | . | . | .
COC(=O)C(NC(C)=O)(Nc1cccc(C)n1)C(F)(F)F (stereo not drawn) | - | - | - | - | - | - | . | . | .
COc1cccc(-c2ccc(NC(=O)C3CCCN(CCCn4nc(C)cc4C)C3)cc2)c1 (stereo not drawn) | - | - | - | - | - | - | . | . | .
Cc1c(NC(=S)N/C(=N/S(=O)(=O)c2ccc(Cl)cc2)c2ccccc2)c(=O)n(-c2ccccc2)n1C | - | - | - | - | - | - | . | . | .
Cc1nn2c(N3CCCC3)c3c(nc2c1-c1ccccc1)CCC3 | - | 37.0[inhibitor] | - | - | - | 30.0[inhibitor] | - | - | -
